Among the data in PubChem BioAssay (NCATS) are Potency and activity (max response) values, retold here.

Each structure is given as a SMILES string. Values joined by “and” are separate entries in the source; they are usually repeats but may differ in a detail not shown here. Equal values may be shown once. Records with an inconclusive call do not appear. Values without a mark were called inactive. Active and inactive are the calls of the source. Calls come from the whole dose curve; as a rule, active = well fitted curve in the direction sought with a large enough effect; inconclusive = small, poorly fitted or top-dose-only effect, or another doubt; inactive = no such curve, though single readings can be large; an effect the other way counts as inactive or inconclusive.

The nature of assay [1]: Viability qHTS for spleen associated tyrosine kinase inhibitor (SYKi) naive MV4-11 cells (AID 1963823). Note: nearly all actives have a fitted effect of over 40% in size. The gist of the method:
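Compounds were dispensed acoustically onto plates, MV4-11 cells (SYKi-naive) added at 500 per well, and plates incubated 72 hr at 37 C. CellTiter-Glo was added and luminescence measured after 10 min.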
(In general: In qHTS, concentration-response curves come from the screen itself.)

The nature of assay [2]: Viability qHTS for spleen associated tyrosine kinase inhibitor (SYKi) drug resistant MV4-11 cells (AID 1963824). Note: nearly all actives have a fitted effect of over 35% in size. The gist of the method: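 CellTiter-Glo luminescence, read 10 min after reagent addition, reports viability after a 72 hr compound exposure. Cells are an MV4-11 line made resistant to SYK inhibition, seeded at 500 per well onto compound-containing plates.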
A short description of assay [3]: Quantitative highthroughput screen to assess conditional lethalithy of P12 Ichikawa cells grown in Human Plasma-Like Medium with dialyzed fetal bovine serum (HPLM+ds) (AID 1963879). For Viability: series mostly up to about 46 µM. Note: nearly all actives have a fitted effect of over 35% in size. The settings on record: Potency: viability. The procedure, abridged:
(§1)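 Each medium arm—HPLM with 10% dialyzed FBS, or RPMI1640 with 5 mM glucose and 10% untreated or dialyzed FBS—was screened against an 11-point, 3-fold compound titration for 48 h at 37 °C, with CellTiter-Glo luminescence as endpoint.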

Assay [4] is described as follows: Quantitative highthroughput screen to assess conditional lethalithy of P12 Ichikawa cells grown in RPMI1640 with dialyzed fetal bovine serum (RPMI+ds) (AID 1963880).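 For Viability: 100% = DMSO wells and 0% = empty wells on each plate.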 Note: nearly all actives have a fitted effect of over 35% in size. The settings on record: Potency: P12-Ichikawa viability. The procedure, abridged: as §1
A short description of assay [5]: Quantitative highthroughput screen to assess conditional lethalithy of P12 Ichikawa cells grown in RPMI1640 with untreated serum (RPMI+s) (AID 1963881).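 For Viability: series mostly up to about 46 µM; 100% = DMSO wells and 0% = empty wells without cells.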 Note: nearly all actives have a fitted effect of over 35% in size. The settings on record: Potency: viability. The procedure, abridged: as §1
A short description of assay [6]: Cellular viability qHTS for adrenocortical cancer (ACC) cell line SW-13 (AID 1963989).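 For activity (max response): cells grown in serum-free medium with ITS supplement; % is set by controls: 0 for no effect and ±100 for the full control effect.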 Note: nearly all actives have a fitted effect of over 65% in size. Conditions: SW-13 ACC cells viability, CellTiter-Glo, 48 h; activity (max response): active compounds read low. The procedure, abridged:
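IC50 and maximal-response values come from four-parameter logistic fits of titration data. SW-13 cells in serum-free medium received compounds (up to 46 uM final) for 48 h before CellTiter-Glo luminescence.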

Assay [7] can be described thus: Cellular viability qHTS for adrenocortical cancer (ACC) cell line NCI-H295R (AID 1963990). Note: nearly all actives have a fitted effect of over 60% in size. The procedure, abridged:
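Adrenocortical carcinoma cells, suspended at 300 000 cells/mL in serum-free DMEM plus ITS, rested overnight before pin transfer of compound. After two days' incubation, ATP-dependent luminescence was recorded and curve-fitted.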

Assay [8] is described as follows: Quantitative highthroughput screen to assess conditional lethalithy of SEM cells grown in Human Plasma-Like Medium with dialyzed fetal bovine serum (HPLM+ds) (AID 1963882). For Viability: series mostly up to about 46 µM. Note: nearly all actives have a fitted effect of over 35% in size. The procedure, abridged: as §1
Assay [9] can be described thus: Quantitative highthroughput screen to assess conditional lethalithy of SEM cells grown in RPMI1640 with unreated serum (RPMI+s) (AID 1963883).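 For Viability: 100% = DMSO wells and 0% = empty wells without cells.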 Note: nearly all actives have a fitted effect of over 35% in size. The procedure, abridged:
as §1

Assay [10] is described as follows: Quantitative highthroughput screen to assess conditional lethalithy of SEM cells grown in RPMI1640 with dialyzed fetal bovine serum (RPMI+ds) (AID 1963884).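 For Viability: series mostly up to about 46 µM; 100% = DMSO control wells and 0% = empty wells without cells.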 Note: nearly all actives have a fitted effect of over 35% in size. The procedure, abridged:
as §1
Potency is the fitted concentration of half-maximal effect.

As for `C[C@@H](Oc1cc(-n2cnc3ccc(CN4CCN(C)CC4)cc32)sc1C(N)=O)c1ccccc1C(F)(F)F`, the Potency is 0.0209 µM (active) in assay [1]; 10.5 nM (active) in [2]; 0.0296 µM (active) in assay [3]; 0.0332 µM (active) in assay [4]; 0.0332 µM (active) in [5].

Take `C[C@@H]1COCCN1c1cc(=O)n2c(n1)N(Cc1cncc(Cl)c1)[C@H](C(F)(F)F)CC2`: the Potency in assay [1] is 6.51 µM (active); in assay [2], 4110 nM (active); in assay [4], 9.33 µM (active); in assay [5] it was 9.33 µM (active). Also, the activity (max response) in assay [6] was 2.98%. In [7], the Potency result is “inactive”.

On to `O=C(Nc1cccc(C(F)(F)F)c1)Nc1cc(S(=O)(=O)NC2CC2)ccc1-c1ccsc1`, for which the Potency in assay [1] was 14.8 µM (active); in assay [2], 7420 nM (active); in assay [6], 28.2 µM (active); in [7], 31.6 µM (active). Besides, in assay [3], the Potency entry was “inactive”.

Consider `Oc1ccc(-c2ccc(-c3cc(Nc4cccc(CNC5CC5)c4)n[nH]3)cc2)c(O)c1`, for which the Potency is 0.833 µM (active) in [1]; 461 nM (active) in assay [2]; 2.35 µM (active) in assay [3]; 2.35 µM (active) in [5]; 1.66 µM (active) in assay [8]; 4.69 µM (active) in [9]. Also, the results for the Potency in [10], in assay [6] and in [7] were 7.43 µM (active), 25.1 µM (active) and 10 µM (active), respectively.

`Nc1cccc(-c2cc3c(Oc4cccc(O)c4)ncnc3[nH]2)c1`: the Potency is 1.66 µM (active) in assay [1]; 2.91 µM (active) and 3.32 µM (active) in assay [2]; 16.6 µM (active) in assay [3]; 3.16 µM (active) in [6]; 8.91 µM (active) in [7].

For `O=C(O)C1(Cc2cccc(Nc3nccs3)n2)CCC(Oc2cccc(Cl)c2F)CC1` (centres undefined), the Potency in [1] is 0.517 µM (active); in [2], 461 nM (active) and 468 nM (active); in [3] it was 2.35 µM (active); in assay [5], 2.64 µM (active); in assay [8] it was 2.96 µM (active); in assay [9], 3.32 µM (active).

`COc1ccc(CCN(C)CCCOc2ccc(S(=O)(=O)c3[nH]c4ccccc4c3C(C)C)cc2)cc1OC`: the Potency was 7.42 µM (active) in assay [1], 6610 nM (active) in assay [2], 28.2 µM (active) in assay [6] and 11.2 µM (active) in assay [7]. Besides, in [3], the Potency entry was “inactive”.

On to `CN(C)c1nc(Cc2ccc(NC(=O)c3ccc4ccccc4c3)cc2)nc(Cl)c1CC(=O)O`, for which the Potency entry in [1], in [2], in assay [8], in [9] and in [10] was “inactive” throughout. In assay [4], the Potency was 5.26 µM (active).

Consider `CC(C)C[C@H](NC(=O)c1cc2ccccc2s1)C(=O)N1CCN(C(=O)[C@H](CO)NS(=O)(=O)c2ccc(Cl)cc2Cl)CC1`, for which the Potency in assay [1] was 20.9 µM (active); in assay [2], 16600 nM (active); in assay [7] it was 25.1 µM (active). The Potency entry in assay [3] and in [5] was “inactive” throughout.

With `Nc1ncnc2c1c(-c1cccc(OCc3ccccc3)c1)cn2C1CC(CN2CCC2)C1` (centres undefined), the Potency in [1] was 0.58 µM (active); in assay [2], 920 nM (active). The Potency result in assay [3], in assay [4], in assay [5] and in [7] was “inactive” each time.

Take `Clc1cccc(-c2nnnn2Cc2cccnc2)c1Cl`: the Potency result in assay [1] and in [2] was “inactive” each time. Also, the Potency in assay [3] is 7.43 µM (active); in assay [5], 1.32 µM (active).

In the case of `COC1=C(OC)C(=O)C(CCCCCCCCCCO)=C(C)C1=O`, the Potency in [1] is 10.6 µM (active); in assay [2], 10.6 µM (active) and 13.2 µM (active); in assay [7] it was 2.91 µM (active) and 5.01 µM (active). The Potency result in assay [3], in [8] and in assay [9] was “inactive” in each case.

With `Cc1c(CN2CCN(S(C)(=O)=O)CC2)sc2c(N3CCOCC3)nc(-c3cnc(N)nc3)nc12`, the Potency in assay [1] was 0.146 µM (active); in assay [2], 366 nM (active); in assay [3], 0.418 µM (active); in assay [7], 0.794 µM (active).

As to `CN(C)CC[C@H](CSc1ccccc1)Nc1ccc(S(=O)(=O)NC(=O)c2ccc(N3CCN(Cc4ccccc4-c4ccc(Cl)cc4)CC3)cc2)cc1[N+](=O)[O-]`, the Potency was 0.148 µM (active) in [1]; 33.2 nM (active) in [2]; 1.48 µM (active) in assay [3]; 2.35 µM (active) in assay [4]; 0.0935 µM (active) in assay [9]; 0.0469 µM (active) in assay [10]. Besides, the Potency in assay [7] was 22.4 µM (active).

Consider `CN[C@@H]1CN(c2ccc3c(=O)c(C(=O)O)cn(-c4nccs4)c3n2)C[C@@H]1OC`, for which the Potency was 0.407 µM (active) in assay [1]; 512 nM (active) in assay [2]; 14.4 µM (active) in [3]; 6.45 µM (active) in [5]; 6.45 µM (active) in assay [8]; 1.44 µM (active) in assay [9]. The Potency in [10] is 2.04 µM (active). In addition, the activity (max response) in [6] is -14.5%.

With `Oc1cc(-c2nc(-c3ccccc3)[nH]c2-c2ccncc2)ccc1Cl`, the Potency in [1] was 6.51 µM (active); in [2] it was 5.9 µM (active) and 3.66 µM (active); in [3], 16.6 µM (active); in assay [6] it was 17.8 µM (active); in assay [7] it was 28.2 µM (active). In assay [8], the Potency entry is “inactive”.

Consider `COc1cc2c(cc1Cc1cccc(Cl)c1F)c(=O)c(C(=O)O)cn2[C@H](CO)C(C)C`, for which the Potency in assay [1] is 5.9 µM (active); in [2], 7420 nM (active); in assay [3], 26.4 µM (active); in assay [4] it was 16.6 µM (active); in assay [5] it was 16.6 µM (active); in [7], 25.1 µM (active).
